# Data as given in PubChem BioAssay (NCATS).
# “And” between values parts separate entries of the source, which are not always exact repeats. Equal entries are not always repeated. Records with an inconclusive call do not appear. Entries that show only a call come without a potency. The source made the active and inactive calls. Unless noted, the call rests on the fitted dose curve; in most records, active means well fitted curve in the direction sought with a large enough effect; inconclusive means small, poorly fitted or top-dose-only effect, or another doubt; inactive means no such curve, though single readings can be large; an effect the other way counts as inactive or inconclusive.
# Experiments:
# [1] = A High-Content qHTS Against Drug Library for the Identification of Small Molecules that Inhibit DYT1 Early Onset Primary Dystonia-Associated Cell Pathology (AID 1645839; calls by dose curve; further: potency means the concentration at half of the fitted maximal effect); details: HEK293 Flp-In EGFP-delE TorsinA, punctate imaging, 48 h; series mostly up to 46.1 µM
# Method in brief: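 Induced EGFP-delE TorsinA cells are imaged after 48 h of compound treatment. Punctate fusion-protein distribution gives the %pathology value, while nuclei counts flag toxicity. Wild-type EGFP-hTOR1A cells define the normal pattern.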
# [2] = molecular target: Cytochrome P450 2C9 (Homo sapiens) (UniProt P11712); test: Cytochrome P450 family 2 subfamily C member 9 (CYP2C9) small molecule antagonists: luciferase biochemical (cell-free) qHTS assay (AID 1645842; active means well fitted curve in the direction sought with a large enough effect in the repeat runs; an effect the other way counts as inactive or inconclusive; further: nearly all actives have a fitted effect of over 55% in size; further: potency means the concentration at half of the fitted maximal effect); details: P450-Glo CYP2C9 enzyme assay, luciferin luminescence; series mostly up to 57.4 µM
# Method in brief: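 P450-Glo CYP2C9 system: proluciferin substrate with enzyme in mix containing 0.4% BSA, 10 min at room temperature, then NADPH regeneration solution added and incubated 1 h at 37C. Detection reagent stopped reaction; luminescence read after 20 min as RLU.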
# [3] = Primary qHTS for inhibitors of nuclear receptor binding SET domain protein 2 (NSD2) in an isogenic RCH-ACV NSD2 p.E1099K mutant (9B) (AID 1645876); details: RCH-ACV NSD2 E1099K (9B) viability, CellTiter-Glo, 72 h; series mostly up to 44.9 µM; further: nearly all actives have a fitted effect of over 70% in size; further: potency means the concentration at half of the fitted maximal effect
# [4] = Primary qHTS for inhibitors of nuclear receptor binding SET domain protein 2 (NSD2) in an RCH-ACV wild type WT cells (2C) (AID 1645877); details: RCH-ACV (leukaemia line) NSD2 WT (2C) viability, CellTiter-Glo, 72 h; series mostly up to 44.9 µM; further: nearly all actives have a fitted effect of over 70% in size; further: potency means the concentration at half of the fitted maximal effect
# [5] = molecular target: Cytochrome P450 2D6 (Homo sapiens) (UniProt P10635); test: Cytochrome P450 family 2 subfamily D member 6 (CYP2D6) small molecule antagonists: luciferase biochemical (cell-free) qHTS assay (AID 1645840; active means well fitted curve in the direction sought with a large enough effect in the repeat runs; an effect the other way counts as inactive or inconclusive; further: nearly all actives have a fitted effect of over 55% in size; further: potency means the concentration at half of the fitted maximal effect); details: P450-Glo CYP2D6 enzyme, luciferin luminescence, 1 h; series mostly up to 57.4 µM
# Method in brief: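 P450-Glo CYP2D6 system: proluciferin substrate converted by enzyme to luciferin, read by luminescence proportional to activity. Enzyme-substrate mix with compound 10 min at room temperature, then NADPH regeneration 1 h before detection reagent.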
# Papain (Carica papaya) = Papain (Carica papaya) (UniProt P00784); test: Primary qHTS assay for inhibitors of the protease papain (AID 1645873); details: papain Z-FR-AMC cleavage, AMC fluorescence; series mostly up to 49.8 µM;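 further: papain turnover of Z-FR-AMC read as the AMC fluorescence gain over 10 min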
# [6] = molecular target: Cytochrome P450 3A4 (Homo sapiens) (UniProt P08684); test: Cytochrome P450 family 3 subfamily A member 4 (CYP3A4) small molecule antagonists: luciferase qHTS assay (AID 1645841; active means well fitted curve in the direction sought with a large enough effect in the repeat runs; an effect the other way counts as inactive or inconclusive; further: nearly all actives have a fitted effect of over 45% in size); details: P450-Glo CYP3A4 enzyme assay, luciferin luminescence; series mostly up to 57.4 µM
# Method in brief: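 P450-Glo CYP3A4 enzyme with proluciferin substrate was preincubated with DMSO-dissolved compounds for 10 min at room temperature. NADPH regeneration solution started a 1 h reaction. Detection reagent stopped it, and luminescence was read after 20 min.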
# [7] = molecular target: N-terminal Xaa-Pro-Lys N-methyltransferase 1 (Homo sapiens) (UniProt Q9BV86); test: Confirmatory qHTS for Inhibitors of N-terminal methyltransferase 1 (NTMT1): MTaseGlo Assay (AID 1645874); details: NTMT1 enzyme, MTase-Glo SAH luminescence; series mostly up to 100 µM;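 further: luminescence from SAH made as NTMT1 methylates SPKRIA peptide using SAM; nearly all actives have a fitted effect of over 65% in size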
# Method in brief: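 Inhibition was derived from luminescence after SAH-to-ATP conversion, scaled between no-enzyme and DMSO wells, then fitted by 4-parameter Hill. Conditions: 125 nM NTMT1, 100 uM SAM, 1 uM SPKRIA, 30 min RT.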
# Cytochrome P450 2D6 (Homo sapiens), sequence (P10635 whole entry, looked up): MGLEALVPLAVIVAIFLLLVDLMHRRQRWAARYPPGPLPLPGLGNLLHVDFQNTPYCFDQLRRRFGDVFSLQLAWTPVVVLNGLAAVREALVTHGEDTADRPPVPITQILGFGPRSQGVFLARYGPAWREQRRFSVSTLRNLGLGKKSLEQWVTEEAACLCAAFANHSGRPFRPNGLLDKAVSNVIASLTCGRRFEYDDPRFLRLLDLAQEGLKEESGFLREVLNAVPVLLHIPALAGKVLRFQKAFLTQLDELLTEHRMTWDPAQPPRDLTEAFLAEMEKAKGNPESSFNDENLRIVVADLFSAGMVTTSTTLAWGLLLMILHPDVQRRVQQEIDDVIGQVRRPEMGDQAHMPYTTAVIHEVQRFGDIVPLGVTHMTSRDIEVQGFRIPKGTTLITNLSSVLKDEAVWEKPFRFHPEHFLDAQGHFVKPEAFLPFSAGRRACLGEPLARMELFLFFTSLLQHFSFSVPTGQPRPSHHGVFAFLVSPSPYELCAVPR
# Papain (Carica papaya), sequence (P00784 whole entry, looked up): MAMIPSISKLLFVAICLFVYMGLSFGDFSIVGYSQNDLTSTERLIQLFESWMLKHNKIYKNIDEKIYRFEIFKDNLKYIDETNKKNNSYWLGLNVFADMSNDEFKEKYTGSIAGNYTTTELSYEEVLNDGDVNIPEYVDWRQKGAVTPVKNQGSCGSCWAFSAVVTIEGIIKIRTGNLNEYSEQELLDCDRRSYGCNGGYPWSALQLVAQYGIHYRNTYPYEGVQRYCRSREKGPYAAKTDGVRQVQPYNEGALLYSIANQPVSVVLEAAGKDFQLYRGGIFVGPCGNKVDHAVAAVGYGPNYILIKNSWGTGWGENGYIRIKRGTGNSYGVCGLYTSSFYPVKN
# Cytochrome P450 2C9 (Homo sapiens), sequence (P11712 whole entry, looked up): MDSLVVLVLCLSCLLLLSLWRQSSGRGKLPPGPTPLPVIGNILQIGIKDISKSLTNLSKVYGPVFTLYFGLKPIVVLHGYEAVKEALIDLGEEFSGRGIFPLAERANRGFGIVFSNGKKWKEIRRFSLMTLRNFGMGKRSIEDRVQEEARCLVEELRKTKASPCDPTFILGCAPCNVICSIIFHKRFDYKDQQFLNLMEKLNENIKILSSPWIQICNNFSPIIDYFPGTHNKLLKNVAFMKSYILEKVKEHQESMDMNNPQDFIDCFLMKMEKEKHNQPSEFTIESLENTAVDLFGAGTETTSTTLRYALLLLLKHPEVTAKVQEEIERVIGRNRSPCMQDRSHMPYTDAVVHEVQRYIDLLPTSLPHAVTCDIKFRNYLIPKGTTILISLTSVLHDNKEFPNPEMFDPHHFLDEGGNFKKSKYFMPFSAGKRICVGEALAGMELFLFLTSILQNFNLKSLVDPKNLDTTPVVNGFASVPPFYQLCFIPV
# Cytochrome P450 3A4 (Homo sapiens), sequence (P08684 whole entry, looked up): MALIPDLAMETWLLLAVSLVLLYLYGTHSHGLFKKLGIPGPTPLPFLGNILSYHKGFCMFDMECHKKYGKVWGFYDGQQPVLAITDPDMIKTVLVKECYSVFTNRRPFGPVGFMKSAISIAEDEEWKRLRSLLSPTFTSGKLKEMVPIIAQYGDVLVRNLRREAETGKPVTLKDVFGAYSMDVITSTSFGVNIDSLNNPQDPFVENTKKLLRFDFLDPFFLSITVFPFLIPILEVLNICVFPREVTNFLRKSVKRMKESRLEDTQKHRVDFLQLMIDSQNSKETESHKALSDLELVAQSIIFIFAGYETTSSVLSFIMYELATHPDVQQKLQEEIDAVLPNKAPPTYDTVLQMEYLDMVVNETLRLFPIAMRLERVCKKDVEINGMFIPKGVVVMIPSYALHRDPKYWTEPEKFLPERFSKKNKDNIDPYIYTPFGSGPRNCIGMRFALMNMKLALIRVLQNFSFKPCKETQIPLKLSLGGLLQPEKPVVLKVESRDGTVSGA
# N-terminal Xaa-Pro-Lys N-methyltransferase 1 (Homo sapiens), sequence (Q9BV86 whole entry, looked up): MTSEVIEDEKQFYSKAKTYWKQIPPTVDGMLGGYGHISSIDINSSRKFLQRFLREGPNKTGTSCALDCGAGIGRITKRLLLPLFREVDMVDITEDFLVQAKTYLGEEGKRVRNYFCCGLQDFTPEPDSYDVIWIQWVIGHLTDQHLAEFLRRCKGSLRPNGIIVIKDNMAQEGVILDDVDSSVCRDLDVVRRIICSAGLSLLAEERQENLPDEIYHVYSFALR
structure (smiles),measurement,setting,value
Cc1cccn2c(=O)c(-c3nnn[nH]3)cnc12,Potency,[1],inactive
same,Potency,[2],inactive
same,Potency,[3],inactive
same,Potency,[4],inactive
COc1cc(C=C2CCC/C(=C\c3ccc(O)c(OC)c3)C2=O)ccc1O,Potency,[1],7.08 µM (active)
same,Potency,[3],0.237 µM (active)
same,Potency,[4],0.188 µM (active)
OC[C@H]1O[C@H](O[C@]2(CCl)O[C@H](CCl)[C@@H](O)[C@@H]2O)[C@H](O)[C@@H](O)[C@H]1Cl,Potency,[1],inactive
same,Potency,[5],inactive
same,Potency,[2],inactive
same,Potency,[3],inactive
same,Potency,[4],inactive
Cc1ccc(O)c2ncccc12,Potency,[5],inactive
same,Potency,[2],inactive
same,Potency,[3],10.6 µM (active)
CC(=O)Oc1ccc(C(=C2CCCCC2)c2ccc(OC(C)=O)cc2)cc1,Potency,[5],15.5 µM (active)
same,Potency,[2],9.77 µM (active)
same,Potency,[3],inactive
same,Potency,[4],inactive
CCN(CC)CCOC(=O)C(c1ccccc1)C1CCCCC1 (stereo not given),Potency,[5],3.09 µM (active)
CN(C)C(=S)SC(=S)N(C)C,Potency,[1],inactive
same,Potency,[5],inactive
same,Potency,[3],2.11 µM (active)
same,Potency,[4],2.99 µM (active)
CC(CCc1ccccc1)NCC(O)c1ccc(O)c(C(N)=O)c1 (stereo not given),Potency,Papain (Carica papaya),inactive
same,Potency,[3],inactive
same,Potency,[4],inactive
CCN(CCCc1ccccc1)CCCc1ccccc1,Potency,[5],1.23 µM (active)
same,Potency,[2],inactive
C[C@@H]1C(=O)NC2=Nc3cccc(Cl)c3CN21,Potency,Papain (Carica papaya),inactive
COc1ccc(CN2CCN(C(c3ccc(F)cc3)c3ccc(F)cc3)CC2)c(OC)c1OC,Potency,[5],2.19 µM (active)
same,Potency,[2],11 µM (active)
same,Potency,[4],16.3 µM (active)
Oc1c(I)cc(Cl)c2cccnc12,Potency,[1],5.62 µM (active)
same,Potency,[4],8.41 µM (active)
COc1cc(N)c(Cl)cc1C(=O)NC1CCN(CCCOc2ccc(F)cc2)CC1OC (stereo not given),Potency,[2],inactive
same,Potency,[3],15 µM (active)
same,Potency,[4],21.1 µM (active)
CN(C(=O)CN(CCO)CC(=O)N(C)C(C)(C)Cc1ccccc1)C(C)(C)Cc1ccccc1,Potency,[5],1.38 µM (active)
same,Potency,[2],15.5 µM (active)
same,Potency,[3],5.31 µM (active)
same,Potency,[4],5.31 µM (active)
O=C(N/N=C/c1ccccc1O)c1ccncc1,Potency,[1],inactive
same,Potency,[2],4.36 µM (active)
same,Potency,[3],6.68 µM (active)
same,Potency,[4],23.7 µM (active)
O=C(O)CCCCC(=O)O,Potency,[1],inactive
same,Potency,[2],inactive
same,Potency,[3],inactive
same,Potency,[4],inactive
Cc1ccc(Nc2c(F)cccc2Cl)c(CC(=O)O)c1,Potency,[1],inactive
same,Potency,[4],inactive
CN1C2CCC1CC(OC(=O)c1c[nH]c3ccccc13)C2 (stereo not given),Potency,Papain (Carica papaya),inactive
C[C@]12CCC(=O)C=C1[C@@H]1C[C@@H]1[C@H]1[C@@H]3[C@@H]4C[C@@H]4[C@@]4(CCC(=O)O4)[C@@]3(C)CC[C@@H]12,Potency,[1],inactive
same,Potency,[2],inactive
CN1CCC(=C2c3ccccc3Sc3ccccc32)CC1,Potency,[5],1.38 µM (active)
same,outcome,[6],inactive
same,Potency,[2],inactive
same,Potency,[3],16.8 µM (active)
same,Potency,[4],11.9 µM (active)
c1ccc(-c2ccc(C(c3ccccc3)n3ccnc3)cc2)cc1 (stereo not given),Potency,[5],0.246 µM (active)
same,Potency,[2],0.0245 µM (active)
same,Potency,[3],21.1 µM (active)
same,Potency,[4],13.3 µM (active)
CCCCOc1cc(C(=O)NCCN(CC)CC)c2ccccc2n1,Potency,[5],8.71 µM (active)
same,Potency,[2],inactive
same,Potency,[4],23.7 µM (active)
COc1ccc(OC)c(C(O)CNC(=O)CN)c1 (stereo not given),Potency,[1],inactive
same,Potency,[5],inactive
same,Potency,[3],inactive
same,Potency,[4],inactive
O=C(Nc1ccc(Oc2ccc(Cl)cc2)c(Cl)c1)c1cc(I)cc(I)c1O,Potency,[5],19.5 µM (active)
same,Potency,[2],inactive
same,Potency,[3],inactive
same,Potency,[4],inactive
CC(C)C[C@H]1C(=O)N2CCC[C@H]2[C@]2(O)O[C@](NC(=O)[C@@H]3C=C4c5cccc6[nH]c(Br)c(c56)C[C@H]4N(C)C3)(C(C)C)C(=O)N12,Potency,[5],inactive
same,Potency,[2],3.38 µM (active)
COC(=O)C1=C(C)NC(C)=C(C(=O)O[C@@H]2CCCN(Cc3ccccc3)C2)[C@@H]1c1cccc([N+](=O)[O-])c1,Potency,[5],6.92 µM (active)
same,Potency,[2],0.195 µM (active)
same,Potency,[7],inactive
same,Potency,[3],21.1 µM (active) and 25.8 µM (active)
same,Potency,[4],20.5 µM (active)
O=c1[nH]c(=O)n([C@H]2C[C@H](O)[C@@H](CO)O2)cc1C(F)(F)F,Potency,[5],inactive
same,Potency,[2],inactive
same,Potency,[3],596 nM (active) and 1.05 µM (active)
same,Potency,[4],106 nM (active) and 662 nM (active)
CCCCCCc1ccc(O)cc1O,Potency,[5],4.9 µM (active)
same,Potency,[2],8.71 µM (active)
same,Potency,[3],13.3 µM (active)
CCN(CC)C(=O)/C(C#N)=C/c1cc(O)c(O)c([N+](=O)[O-])c1,Potency,[5],inactive
same,Potency,[2],0.0436 µM (active)
CC(C)N=C(N)/N=C(\N)Nc1ccc(Cl)cc1,Potency,[5],3.09 µM (active)
same,Potency,[2],inactive
CCOC(=O)COc1ccc2c(C)c(CCN(CC)CC)c(=O)oc2c1Cl,Potency,[1],inactive
same,outcome,[6],inactive
same,Potency,[2],inactive
same,Potency,[3],inactive
same,Potency,[4],inactive
CCCOC(C(=O)OC1CCN(C)CC1)(c1ccccc1)c1ccccc1,Potency,[5],3.47 µM (active)
same,Potency,[2],inactive
